Experimental findings from PubChem BioAssay (NCATS) are described below.

“And” between values parts separate entries of the source, which are not always exact repeats. Equal entries are not always repeated. Inconclusive results are not listed. Unmarked numbers belong to inactive results. Calls follow the shape of the dose curve; as a rule, active = well fitted inhibition curve with a large enough effect; inconclusive = small, poorly fitted or top-dose-only effect; inactive = flat fitted curve, though single readings scatter. *1 amine or outer side, *2 acyl side, *3 side chain or, on linkers, in order; H or OH if unused. Where a SMILES comes first, the peptide text is derived from it. Bridges are numbered along the chain shown (N, C = ends). [ ]: non-standard residue; d: D form. The star is where a group is joined. X5 = NC1=N[C@@H]([C@H](N[*:1])C(=O)[*:2])C[C@H](O)N1; ΔAla(Z-3-ureido) = NC(=O)N/C=C(\N)C(=O)O; β3hOrn = NCCC[C@H](N)CC(=O)*; Dap = NC[C@H](N)C(=O)O
% is scaled to controls: 0 for no effect and ±100 for the full control effect.

This test concerns KB-3-1. Briefly: Cytotoxic Profiling of Annotated Libraries Using Quantitative High-Throughput Screening (AID 1296008). Also: nearly all actives have a fitted effect of over 60% in size. Particulars: Five cell lines viability, CellTiter-Glo ATP luminescence, 48-72 h; max response: stronger effect = lower value. The method in brief: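 Compounds were pin-transferred onto cells and incubated 48 or 72 hr at 37 degree Celsius, 95% humidity. CellTiter-Glo was added, plates sat 10 min at room temperature, then ATP-coupled luminescence was imaged as the viability read-out.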
A general note: ATP-based viability assays read luminescence as a measure of living cells.
As for `NCCC[C@H](N)CC(=O)N[C@H]1CNC(=O)[C@H]([C@H]2C[C@H](O)NC(N)=N2)NC(=O)/C(=C/NC(N)=O)NC(=O)[C@H](CO)NC(=O)[C@H](CO)NC1=O` (β3hOrn-[Dap]SS[ΔAla(Z-3-ureido)][X5]; lactam 1-C), the max response is -0.188%.
In the case of `Cc1cc(O)c2c(c1)O[C@@]1(C)CC[C@H]3C(C)(C)CCCC34CO[C@@H]2[C@H]41` (some centres not stated), the max response is -3.47%.
As for `O=C(O)CC/C=C\CC[C@@H]1[C@@H](N2CCCCC2)[C@@H](O)C[C@@H]1OCc1ccc(-c2ccccc2)cc1`, the figure is -15.9%; as for `NC(=O)c1cc[n+](CC2=C(C(=O)O)N3C(=O)[C@@H](NC(=O)C(c4ccccc4)S(=O)(=O)[O-])[C@H]3SC2)cc1` (some centres not stated), 1.04%.
As for `C=CC[C@@H]1/C=C(\C)C[C@H](C)C[C@H](OC)[C@H]2O[C@@](O)(C(=O)C(=O)N3CCCC[C@H]3C(=O)O[C@H](/C(C)=C/[C@@H]3CC[C@@H](O)[C@H](OC)C3)[C@H](C)[C@@H](O)CC1=O)[C@H](C)C[C@@H]2OC`, the figure is 2.3%; as for `CN1c2c(nc(N)[nH]c2=O)NCC1CNc1ccc(C(=O)NC(CCC(=O)O)C(=O)O)cc1` (configuration not stated), 9%.
Next, `N=C(N)n1cccn1`: 3.42%; `CC(=O)N[C@@H](C=O)[C@@H](O)[C@H](O)[C@H](O)CO`: 2.45%; `CC1CCCC(C)N1NC(=O)c1ccc(Cl)c(S(N)(=O)=O)c1` (configuration not stated): 1.28%.
Turning to `S=C=Nc1ccc(N=C=S)cc1`, the max response was -15.9%.
Next, `NC(=O)[C@@H]1CCCN1C(=O)[C@H](Cc1cnc[nH]1)NC(=O)[C@@H]1CCC(=O)N1`: 0.162%; `O=C(O)Cc1nn(Cc2ccc(Br)cc2F)c(=O)c2ccccc12`: 1.97%.
As for `O=C(O)c1ccc(NC2OC[C@@H](O)[C@H](O)[C@H]2O)cc1` (some centres not stated), the figure is -17.7%; as for `CO`, 17.7%.
As for `CO/N=C(\C(=O)N[C@@H]1C(=O)N2C(C(=O)O)=CCS[C@H]12)c1csc(N)n1`, the figure is 1.16%.
In the case of `O=S(=O)(O)CC(S)CS` (configuration not stated), the max response is 3.44%.
As to `O=C1N=C2SCCN2C(=O)C1Cc1ccc(Cl)cc1` (configuration not stated), the max response is -9%.
In the case of `CCN(CC)C(=O)c1cccnc1`, the max response was -8.56%.
Next, `CNC(=O)[C@H](Cc1c[nH]c2ccccc12)NC(=O)[C@@H](CC(=O)NO)CC(C)C`: -8.09%.
As to `NC(=O)CC[C@@H]1NC(=O)[C@H](Cc2ccccc2)NC(=O)[C@H](Cc2ccc(O)cc2)NC(=O)[C@@H](N)CSSC[C@@H](C(=O)N2CCC[C@H]2C(=O)N[C@@H](CCCN=C(N)N)C(=O)NCC(N)=O)NC(=O)[C@H](CC(N)=O)NC1=O`, the max response is 22.3% and -14.9%.
As for `FCOC(C(F)(F)F)C(F)(F)F`, the figure is 6.78%; as for `CCc1cn([C@H]2C[C@H](O)[C@@H](CO)O2)c(=O)[nH]c1=O`, 5.47%.
As to `NC(N)=NCC1COC2(CCCCC2)O1` (configuration not stated), the max response is 1.43%.
As for `CC(C)C[C@H](NC(=O)[C@@H](Cc1c[nH]c2ccccc12)NC(=O)[C@H](Cc1ccc(O)cc1)NC(=O)[C@H](CO)NC(=O)[C@H](Cc1c[nH]c2ccccc12)NC(=O)[C@H](Cc1cnc[nH]1)NC(=O)[C@@H]1CCC(=O)N1)C(=O)N[C@@H](CCCN=C(N)N)C(=O)N1CCC[C@@H]1C(=O)NCC(N)=O`, the max response was 0.539%.
Next, `FC(F)OC(Cl)C(F)(F)F` (configuration not stated): 0.674%.
Regarding `CO/N=C(\C(=O)N[C@@H]1C(=O)N2C(C(=O)O)=C(CSc3nc(C)c(CC(=O)O)s3)CS[C@H]12)c1csc(N)n1`, the max response was 2.01%.
With `NC(=S)NS(=O)(=O)c1ccc(N)cc1`, the max response is 5.24%.
Take `C[C@@H]1O[C@@H]1P(=O)(O)O`: the max response is -3.35%.
Regarding `CC(=C\c1ccccc1)/C=C1/SC(=S)N(CC(=O)O)C1=O`, the max response is 3.64%.
For `O=C(O)[C@H]1C(=CCO)O[C@H]2CC(=O)N12`, the max response is 8.73%.
Next, `CC(=O)N[C@@H]1C(O[C@H]2O[C@H](C(=O)O)C(O)[C@H](O)[C@H]2O)[C@H](O)[C@@H](CO)O[C@H]1O[C@@H]1C(C(=O)O)O[C@@H](O[C@H]2[C@H](O)[C@@H](CO)OC(O)[C@@H]2NC(C)=O)[C@H](O)[C@H]1O` (some centres not stated): -7.66%; `Nc1nc(NC2CC2)c2ncn([C@@H]3C=C[C@@H](CO)C3)c2n1`: 3.44%.
